In PubChem BioAssay AID1403 (National Center for Advancing Translational Sciences (NCATS), 2008):
Records with an inconclusive call do not appear. Active and inactive are the calls of the source. The call rests on the fitted dose curve; in most records, active means well fitted curve in the direction sought with a large enough effect in the signal ratio; inconclusive means small, poorly fitted or top-dose-only effect, or a change in a side signal; inactive means no such curve, though single readings can be large or run the other way; the % refers to the signal ratio.

Target: Follicle-stimulating hormone receptor (Homo sapiens) (UniProt P23945)
Assay: Counterscreen for Agonists of Thyroid Stimulating Hormone Receptor: HTRF Activity in a Follicle Stimulating Hormone Receptor Cell Line
Conditions: HEK293-FSHR cells, 30 min; series mostly up to 91.7 µM
Excerpt: NIH Chemical Genomics Center [NCGC] NIH Molecular Libraries Screening Centers Network [MLSCN] MLSCN Grant: 1 X01 MH080680-01 PI Name: Dr. Marvin Gershengorn, NIH NCGC Assay Overview: Confirmation of Thyroid Stimulating Hormone Receptor Agonists TSH is an alpha/beta heterodimeric glycoprotein hormone secreted from the anterior pituitary gland which belongs to the glycoprotein hormone family. The actions of TSH are mediated by a seven-transmembrane receptor, which upon TSH binding couples preferentially to the G-alpha (s) protein (Gs), resulting in activation of adenylate cyclase and increase in cyclic adenosine 3', 5' monophosphate (cAMP). The TSH receptor (THSR) is mainly expressed in thyroid follicular cells and regulates their growth and function. Recombinant TSH is used to activate TSHR in patients with thyroid cancer receiving thyroid hormone suppression therapy and to screen for residual tumor after surgery, but it is expensive and must be administered intramuscularly. An orally active small molecule TSHR agonist would serve as an invaluable research tool for studying TSHR pharmacology and physiology, and would have multiple advantages in therapeutic settings. However, no selective small molecule agonist of the TSH receptor exists, and no small molecule screen for TSHR agonists has ever been reported. In order to confirm specificity of the compounds to the TSHR, a confirmatory assay was conducted on a similar family member, the Follicle Stimulating Hormone (FSH) receptor, transfected into a HEK 293 cell line, using an orthogonal detection technology to measure cAMP stimulation: antibody-based Homogeneous Time Resolved Fluorescence (HTRF).
NCGC Assay Protocol Summary: Homogeneous Time Resolved Fluorescence (HTRF) cAMP Assay. HEK 293 cells stably transfected with a vector containing the FSH receptor and maintained under hygromycin selection were obtained from the laboratory of Dr. Marvin Gershengorn. Compounds were assayed using a HTRF cAMP detection kit (Cisbio) on the FSH receptor transfected cell line. Briefly, 750 cells were plated in 2.5 ul/well of complete media (DMEM containing 10 % FCS, and 100 uM RO 20-1724) in 1536 well solid bottom white plates and 23 nl/well compound in DMSO solution or controls was added. Following 30 minute incubation at room temperature, 2.5 ul/well of labeled d2 cAMP and 2.5 ul/well of anti-cAMP antibody (both diluted 1:20 in lysis buffer) were added to each well using a flying reagent dispenser (Aurora Discovery, San Diego) . Plates were measured using the Envision plate reader (PerkinElmer, Boston, MA) with excitation at 330 nm and emissions of 615 nm and 660 nm. Keywords: Follicle Stimulating hormone FSH, Thyroid-stimulating hormone TSH, TSHR, TSHR agonist, quantitative high throughput screening, qHTS, HTS, probe identification, CNG, cAMP, cyclic nucleotide gated ion channel PubChem

Structure (SMILES)	outcome
COc1ccc(C2Nc3ccccc3C(=O)N2Cc2ccco2)cc1COc1ccc(NC(C)=O)cc1 (stereo unspecified)	inactive
O=C(COC(=O)C12CC3CC(CC(Cl)(C3)C1)C2)NCc1ccco1	inactive
COc1ccc(C(=O)N(Cc2ccco2)Cc2cccs2)c(O)c1	inactive
COc1ccc(C(=O)N(Cc2ccco2)Cc2cccs2)cc1	inactive
COc1ccc(C2Nc3ccccc3C(=O)N2Cc2ccco2)cc1COc1ccc([N+](=O)[O-])cc1 (stereo unspecified)	inactive
NC(=O)c1nsc(C(=O)N(CC(=O)NCc2ccc3c(c2)OCO3)C2CCCC2)c1N	inactive
O=C1C2C3CCCC3=C3CCCC3C2C(=O)N1c1ccc(F)cc1 (stereo unspecified)	inactive
O=C1C2C3CCCC3=C3CCCC3C2C(=O)N1c1ccc(Cl)cc1 (stereo unspecified)	inactive
O=C(COC(=O)C12CC3CC(CC(Br)(C3)C1)C2)NCc1ccco1	inactive
O=C1C2C3CCCC3=C3CCCC3C2C(=O)N1c1cccc(Cl)c1 (stereo unspecified)	inactive
CCn1c(=O)c(C(=O)CN2CCCc3ccccc32)c(N)n(Cc2ccccc2)c1=O	inactive
COc1ccc(C(=O)N(Cc2ccco2)Cc2cccs2)c(OC)c1	inactive
O=C1C2C3CCCC3=C3CCCC3C2C(=O)N1c1ccccc1Cl (stereo unspecified)	inactive
O=c1c2c(-c3ccccc3)csc2ncn1/N=C/c1cn(-c2ccccc2)nc1-c1cccs1	inactive
NC(=O)c1nsc(C(=O)N(CC(=O)NCc2ccc3c(c2)OCO3)C2CCCCC2)c1N	inactive
Cc1nn(-c2ccccc2)c(N2CCCC2)c1/C=N/n1cnc2scc(-c3ccccc3)c2c1=O	inactive
O=C(COC(=O)C12CC3CC(CC(C3)C1)C2)NCc1ccco1	inactive
O=C1CC(c2ccccc2)CC2=C1C(c1ccco1)n1nc(C(F)(F)F)nc1N2 (stereo unspecified)	inactive
COc1cc(OC)c(C(=O)N(Cc2ccco2)Cc2cccs2)cc1OC	inactive
COc1ccc(C2Nc3ccccc3C(=O)N2Cc2ccco2)cc1COc1c(C)cccc1C (stereo unspecified)	inactive
O=C(COC(=O)C12CC3CC(CC(O)(C3)C1)C2)NCc1ccco1	inactive
COc1ccc(C2Nc3cccc(O)c3C(=O)N2Cc2ccccc2)cc1COc1ccc(NC(C)=O)cc1 (stereo unspecified)	inactive
NC(=O)c1nsc(C(=O)N(CC(=O)NC2CCCC2)Cc2ccc3c(c2)OCO3)c1N	inactive
O=C(COC(=O)C12CC3CC(CC(C3)C1)C2)NCC1CCCO1 (stereo unspecified)	inactive
Cc1sc2ncn(/N=C/c3cn(-c4ccccc4)nc3-c3ccccc3)c(=O)c2c1C	inactive
CC(NC(=O)COC(=O)c1ccco1)C12CC3CC(CC(C3)C1)C2 (stereo unspecified)	inactive
